The panel holds about 83,000 compounds, 20% with a hit somewhere; the sample as a whole holds those more often.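 A percent growth of 40 corresponds to 60% growth inhibition; 0 means no net growth; -100 means all cells died. Active threshold: below 10.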 Values without a mark were called inactive.

Consider three molecules from PubChem BioAssay (NCI).

This assay relates to HL-60(TB) leukemia. Nature of the assay: NCI-60 one-dose screen, 48 h (100 = growth as untreated, 0 = no growth, -100 = all killed). Particulars: 10 µM unless noted.
In the case of `CCN1CCN(CC(=O)Nc2nc3ccc(NCc4ccc(C)cc4)cc3s2)CC1`, the growth is 32.5%.

Take `COc1cc(C(=O)N2CCN(C(=O)c3cc(OC)c(OCc4ccccc4)cc3N)CC2)c(N)cc1OCc1ccccc1`: the growth was 112%.

With `Cc1nc(C)c(C)nc1C`, the growth is 73.9%.
